Source: PubChem BioAssay AID489025 (Southern Research Specialized Biocontainment Screening …, 2010)
About 790 (34%) of roughly 2,300 compounds were called active. The list shows a part of the results. Measured potencies and affinities stand elsewhere. Unmarked numbers belong to inactive results. How the calls were made is not given here.

Assay: THP-1 cell cytotoxicity, dose response, cytotoxicity control for non-replicating M. tuberculosis project (AID 489025)
Details: THP-1 cell viability; series mostly up to 40 µM; viability: at the top concentration

Point of comparison: Cc1ccc(Sc2ccc(C=C3C(=O)N(C)C(=O)N(C)C3=O)o2)cc1, “viability” value 96.4%. Against it:
- CC1CCCN(CCSc2ccc(Cl)cc2)C1 (stereo not drawn) — lower, 93.1%
- CCC(C)(C)c1ccc(OCC(=O)Nc2ccncc2)cc1 — higher, 117%
- COc1ccc(-n2c3c(cc(C(=O)NNc4ccccc4)c2=O)C(=O)CC(C)(C)C3)cc1 — higher, 108%
- Cc1cccc(NC(=O)COC(=O)CCc2c[nH]c3ccccc23)c1 — higher, 109%
- Cc1ccc(C(C)C)c(OCC(=O)OCc2c(C)noc2C)c1 — higher, 106%
- CCOC(=O)COc1ccc(C(=O)Nc2cccc(Cl)c2C)cc1 — higher, 108%
- CCOC(=O)Cc1nc2cc(Cl)ccc2o1 — higher, 104%
- c1ccc(-c2nnc(SCc3nnc(-c4cccs4)o3)o2)cc1 — higher, 112%
- O=C1c2ccccc2CC1Sc1nnc(-c2ccncc2)o1 (stereo not drawn) — higher, 111%
- CCCCCCOc1ccc(N2C(=O)CC(N3CCN(C(=O)c4ccco4)CC3)C2=O)cc1 (stereo not drawn) — higher, 96.9%
- O=C(Nc1cccc(Cl)c1)C1COc2ccccc2O1 (stereo not drawn) — lower, 81%
- CC(C)NC(=O)C1COc2ccccc2O1 (stereo not drawn) — lower, 85.2%
- O=C(Nc1cccc([N+](=O)[O-])c1)C1COc2ccccc2O1 (stereo not drawn) — lower, 89.2%
- COc1ccc(NC(=O)C2COc3ccccc3O2)cc1 (stereo not drawn) — higher, 111%
- CC(C)(C)c1ccc2c(c1)OC(C(=O)N/N=C\c1ccccn1)CO2 (stereo not drawn) — higher, 114%
- Cc1ccccc1NC(=O)C1COc2ccccc2O1 (stereo not drawn) — lower, 88%
- O=C(Nc1ccc([N+](=O)[O-])cc1)C1COc2ccccc2O1 (stereo not drawn) — lower, 92.3%
- CC(/C=C/c1ccc2c(c1)OCO2)=N/NC(=O)C1COc2ccccc2O1 (stereo not drawn) — lower, 89%
- CN1CCC(O)(c2ccccc2)C(C(=O)c2ccccc2)C1 (stereo not drawn) — lower, 93.6%
- COc1cccc(NC(=O)COC(=O)Cc2ccc(Br)cc2)c1 — higher, 122%
- COc1ccc(OCCC(=O)OCC(=O)Nc2ccc(Br)cc2)cc1 — higher, 107%
- Cn1ccsc1=NC(=O)c1ccccc1F — higher, 98.2%
- Cc1ccccc1C(=O)NNc1ccc([N+](=O)[O-])cc1 — higher, 112%
- CC(C)(C)Sc1ccc2nc3c(n2c1)CCCC3 — lower, 77.6%
- COc1ccc(N=Cc2nc(-c3ccccc3)oc2OC(C)=O)cc1 — higher, 103%
- CCCOc1ccc(N2C(=O)CC(N3CCCC(C(=O)N4CCCC4)C3)C2=O)cc1 (stereo not drawn) — higher, 128%
- Cc1ccc(C2=NN(C)c3nc4ccccc4n3C2)cc1 — lower, 77.3%
- COc1cccc(C(=O)OCC(=O)c2ccc(Br)s2)c1OC — higher, 112%
- O=C(COC(=O)c1ccccc1)NC12CC3CC(CC(C3)C1)C2 — lower, 90.6%
- C=CCN1C(=O)C2(NNc3ccccc3O2)c2ccccc21 (stereo not drawn) — lower, 75.5%
- O=C(NCCC1=CCCCC1)c1coc(=O)c(Br)c1 — higher, 107%
- COc1ccc(C2=Nc3ccccc3OC2)cc1 — lower, 94.8%
- Cc1ccc(N2C(=O)CC(Sc3nccc(C)n3)C2=O)cc1 (stereo not drawn) — lower, 94.9%
- COc1ccc(C(=O)OCn2nnc3ccccc3c2=O)cc1[N+](=O)[O-] — higher, 107%
- COC(=O)c1ccc(Cn2cc(C(F)(F)F)cc([N+](=O)[O-])c2=O)cc1 — higher, 111%
- Cc1cccc(C)c1NC(=O)COC(=O)CCc1c[nH]c2ccccc12 — higher, 126%
- C=C[C@]1(C)C=C2CCC3[C@](C)(CCC[C@@]3(C)C(=O)O)C2CC1 (stereo partly drawn) — higher, 104%
- Oc1c(Br)cc(Br)cc1/C=N/c1nccs1 — higher, 97.5%
- Cc1nnc(C)n1/N=C/c1cc(Br)cc(Br)c1O — lower, 77.9%
- Cc1ccc(-c2nnc(SCC#CCOC(=O)c3ccco3)o2)cc1 — higher, 103%
- CCOC(=O)COc1ccc2c(c1)c(C(=O)OCC)c(C)n2CC — higher, 99.8%
- O=C(Nc1ccccc1N1CCCC1)c1cccc(F)c1 — higher, 105%
- COc1ccc(OCC(=O)NNC(=O)c2ccccn2)cc1 — higher, 104%
- O=C(COc1ccc(Cl)cc1)NNC(=O)c1ccccn1 — higher, 108%
- COC(=O)c1ccc(OCC(=O)c2cccc(OC)c2)cc1 — higher, 108%
- COc1cccc(NC(=O)c2ccc(C(=O)c3ccccc3)o2)c1 — lower, 85.4%
- O=C(Nc1ncccc1O)c1ccc(Oc2ccccc2)cc1 — lower, 90.7%
- O=C(N/N=C/c1ccc[nH]1)c1cccnc1 — higher, 119%
- CCc1ccc(NC(=O)C(=O)NNC(=O)COc2cccc(OC)c2)cc1 — lower, 91.4%
- Brc1ccc(CSc2nnc(-c3ccco3)o2)cc1 — lower, 85.3%
- COc1ccc([C@@]2(O)c3c(ccc(CC=C(C)C)c3O)NC(=O)[C@@H]2OC)cc1 — lower, 95.8%
- CCCOC(=O)NC1CCS(=O)(=O)C1 (stereo not drawn) — lower, 95.1%
- CCc1ccc(N2C(=O)CC(N3CCC(C(=O)OC)CC3)C2=O)cc1 (stereo not drawn) — higher, 109%
- CCOC(=O)c1c(C)n(C)c2ccc(OC(C)C(=O)OC)cc12 (stereo not drawn) — higher, 123%
- COc1ccc(/C=N/NC(=O)c2ccncc2)cc1CN1CCOCC1 — higher, 112%
- COc1cc(NC(=O)N2CCOCC2)cc(OC)c1 — higher, 105%
- COc1ccc(CN2CCC(C(=O)Nc3ccc(Oc4cccnc4)cc3)CC2)c(C)c1C — lower, 81.3%
- Oc1ccc(F)c2cccnc12 — lower, 87.5%
- O=C(CCN1CCOCC1)c1ccc(Cl)cc1 — lower, 87.8%
- CCOC(=O)C1(CCc2ccccc2)CCN(Cc2ccccn2)CC1 — lower, 72.8%
- COc1cc(OC)cc(OC(=O)c2ccc3c(=O)n4c(nc3c2)CCC4)c1 — higher, 100%
- O=C(COc1c(Br)cc(Br)c2cccnc12)N1CCCCC1 — lower, 79.9%
